The whole screen tested about 410,000 compounds, of which about 2,000 (0.49%) were called active. Another 8% or so got no clear call; they are omitted. The list comes from a sample in which actives are over-represented; it also holds similar structures and randomly drawn compounds. Unmarked numbers belong to inactive results. Calls come from the whole dose curve; tested in HEK293 reporter line.
Test: qHTS Assay for Foot and Mouth Disease Virus Antivirals: Primary Screen against the MLPCN compound library; note: nearly all actives have a fitted effect of over 55% in size
Details: FMDV antiviral cell-based qHTS; series mostly up to 57.9 µM; activity, negative = inhibition: at the top concentration
Potency is the fitted concentration of half-maximal effect.

Row | SMILES | activity, negative = inhibition [%] | Potency
1 | COc1ccc(CCCc2nnc(SCC(=O)Nc3cccc(C)c3)o2)cc1 | -33.1 | –
2 | CC(C)Oc1ccc(C(=O)NCC(=O)N2CCN(S(=O)(=O)/C=C/c3ccccc3)CC2)cc1 | -35.9 | –
3 | Cc1cccc(C(=O)O/N=C(\N)Cc2cccc3ccccc23)c1 | -40.4 | –
4 | O=C(NCc1ccc(F)cc1)C(=O)NCC(c1cccs1)S(=O)(=O)c1cccs1 (stereo not drawn) | -30.9 | –
5 | Cc1ccc(-c2cc(-c3ccc(F)cc3)nc(N)c2C#N)o1 | -34.5 | –
6 | Cc1ccc(CSCC(=O)N(C)CC(=O)Nc2c(Cl)cccc2Cl)cc1 | -31.7 | –
7 | COc1cc(/C=C(\C#N)c2ccccn2)ccc1OCC(=O)Nc1cccc(C(F)(F)F)c1 | -29 | –
8 | N#Cc1ccccc1Sc1ccccc1C(=O)OCC(=O)NC12CC3CC(CC(C3)C1)C2 | -33.5 | –
9 | CCn1c(=S)sc2c(=O)n(CC(=O)Nc3cccc(Cl)c3)c(C)nc21 | -30.1 | –
10 | COc1ccc(Cl)cc1NC(=O)CCCS(=O)(=O)c1nc(-c2ccc(OC)c(OC)c2)cc(C(F)(F)F)n1 | – | 28.2 µM (active)
11 | COc1ccc(CC(=O)Nc2cccc(-c3csc(C)n3)c2)cc1 | – | 20 µM (active)
12 | CN(C)c1ccc(-c2nc3ccccc3c(=O)[nH]2)cc1 | – | 20 µM (active)
13 | CCCNNC(=O)C(O)(c1ccccc1)c1ccccc1 | -31.8 | –
14 | CCn1c(SCC(=O)Nc2cccc(NC(C)=O)c2)nc2c([nH]c3ccccc32)c1=O | -30.1 | –
15 | CCc1noc(C)c1C(=O)Nc1nc(-c2ccc(Cl)cc2Cl)c(C)s1 | -34.7 | –
16 | CCOc1ccc(N(Cc2cc3cc(C)ccc3[nH]c2=O)C(=O)c2cccc(Cl)c2)cc1 | -31.5 | –
17 | O=C(Nc1nc2ccccc2[nH]1)c1ccc(Cl)cc1 | – | 12.6 µM (active)
18 | COc1cc(/C=N/NC(N)=S)cc(Br)c1OCc1ccccc1F | -30.1 | –
19 | O=C(COC(=O)/C=C/c1cccs1)Nc1ccc(Cl)cc1F | -22.2 | –
20 | CC(=O)Nc1ccc(S(=O)(=O)Nc2nc3ccc(C)cc3s2)cc1 | 108 | –
21 | CCOC(=O)c1sc2ccc(S(=O)(=O)N3CCCCC3)cc2c1N | – | 17.8 µM (active)
22 | N=c1ccn(Cc2ccc(Cl)c(Cl)c2)cc1 | -6.86 | –
23 | Cc1ccccc1C(=O)N(Cc1nc(-c2ccc(Cl)cc2)no1)C(C)C | -30.6 | –

Row | SMILES | activity, negative = inhibition [%] | Potency
24 | CCN1CCN(c2cc(-c3ccccc3)nc3cc(-c4cccc(F)c4)nn23)CC1 | -31.5 | –
25 | COc1ccccc1OCC(=O)Nc1cc(S(=O)(=O)N2CCCCC2)ccc1N1CCCCC1 | -33.5 | –
26 | COc1cc(C(=O)Nc2ccccc2C(=O)Nc2ccccn2)cc(OC)c1OC | -30.3 | –
27 | COc1cc(NC(=O)Cc2ccc(S(=O)(=O)N3CCOCC3)s2)c(OC)cc1Cl | -38.1 | –
28 | CCn1c(SCC(=O)N/N=C/c2c[nH]c3ccccc23)nnc1-c1ccc(Cl)cc1 | -32.6 | –
29 | O=C(COc1ccc(Br)cc1)N1CCN(c2ccccc2)CC1 | -33.6 | –
30 | CN(C)/C=C/C(=O)c1cccc(Oc2ncccn2)c1 | -52.2 | –
31 | CCc1cccc(C)c1NC(=O)c1cc2ccccc2o1 | -43 | –
32 | O=C(c1cc(-c2ccc(Cl)cc2Cl)on1)N1CCCC1 | – | 12.6 µM (active)
33 | CN(CC(=O)NCc1ccccc1)CC(=O)Nc1ccc(Cl)c(C(F)(F)F)c1 | -31.1 | –
34 | COc1ccc(C[C@H]2CN3C(=NC[C@@H]3Cc3ccc(O)cc3)N2C[C@H](C)NC(=O)CCC2CCCCC2)cc1 | -31.2 | –
35 | CCN(Cc1cc(=O)oc2cc(C)ccc12)c1ccccc1 | -38.6 | –
36 | CN(c1ccccc1)S(=O)(=O)c1ccc(C(=O)Nc2ccncc2)cc1 | -22.9 | –
37 | COc1ccc(CCNC(=O)/C(C#N)=C/c2ccc(OCC(=O)NCC3CCCO3)cc2)cc1OC (stereo not drawn) | -28.3 | –
38 | Cc1cc(C)cc(-n2ccnc2SCC(=O)Nc2ccccc2F)c1 | -32 | –
39 | Cc1cc(C)cc(NC(=O)c2ccc(N3C(=O)C4CCCCC4C3=O)cc2)c1 (stereo not drawn) | -35.2 | –
40 | O=C1CCCN2N=C(SCC(=O)Nc3ccc(OC(F)(F)F)cc3)SC2=N1 | -31 | –
41 | Clc1cc(Br)ccc1OCCCNCc1ccccc1 | -31.7 | –
42 | CCc1nc(SCC(=O)N2CCN(c3ccccc3)CC2)c2oc3ccccc3c2n1 | – | 25.1 µM (active)
43 | O=C(Nc1cccc(-c2ccc(N3CCCCC3)nn2)c1)C(F)(F)F | – | 14.1 µM (active)
44 | CC(C)CNc1nc2c(c(=O)n(C)c(=O)n2C)n1Cc1cccc(Br)c1 | -39.6 | –
45 | Cc1ccccc1-c1ccnc2c(-c3ccc(F)cc3)c(C)nn12 | – | 28.2 µM (active)
46 | COc1cc(CNCc2ccccn2)ccc1OCc1ccccc1Cl | -36.2 | –

Row | SMILES | activity, negative = inhibition [%] | Potency
47 | Cc1ccc(C)c(N2CCN(C(=O)c3ccc(N4CCCC4=O)cc3)CC2)c1 | -31.6 | –
48 | [N-]=[N+]=CC(=O)C(Cc1ccccc1)N1C(=O)c2ccccc2C1=O (stereo not drawn) | -32.3 | –
49 | CCOc1ccc(CN2CCNC(=O)C2CC(=O)NCCc2nc(C)c3c(n2)CCC3)cc1 (stereo not drawn) | -54 | –
50 | Cc1ccc(-c2nc3cc(NC(=O)C(C)C)ccc3o2)cc1C | – | 22.4 µM (active)
51 | Cc1cc[n+](CC(=O)c2ccc(NC(=O)c3ccccc3)cc2)c2ccccc12 | -32 | –
52 | Cc1ccc(-c2nnc(-c3ccccc3)c(N3CCOCC3)n2)cc1 | -32.6 | –
53 | O=C(/C=C/c1ccco1)N1CCN(C/C=C/c2ccccc2)CC1 | -36.1 | –
54 | Cn1c(=O)n(C)c2cc(C(=O)Nc3ccc4c(c3)OCO4)ccc21 | 107 | –
55 | CCN(CC)S(=O)(=O)c1ccc(C)c(NC(=O)CSc2nc3ccc(C)cc3[nH]2)c1 | -35.3 | –
56 | CN(CC(=O)Nc1ccc(Cl)cc1)CC(=O)Nc1sc2c(c1C(N)=O)CCC2 | -41.6 | –
57 | COc1cccc(N2CCN(c3c4c(nc5nncn35)CCC4)CC2)c1 | – | 14.1 µM (active)
58 | COc1ccc(NC(=O)c2sc3nc(-c4cc5cccc(OC)c5oc4=O)[nH]c(=O)c3c2C)cc1 | -12.9 | –
59 | CCOC(=O)c1ccccc1NC(=O)CN1CCC(n2nnc3cc(C(F)(F)F)ccc32)CC1 | -33.7 | –
60 | COC1=CC(=O)c2ccccc2C1=O | -46.7 | –
61 | O=C(CCCc1nc(-c2ccc(Cl)cc2)no1)NC1CCCC1 | -49.9 | –
62 | O=C(c1cc2ccc3cccnc3c2[nH]1)N1CCN(c2cccc(Cl)c2)CC1 | -32.5 | –
63 | O=C1CN=C(c2ccc(Br)cc2)c2c(sc3c2CCCC3)N1CCN1CCCCC1 | -32 | –
64 | CCN(C(=O)COC(=O)/C=C/c1cccc(Br)c1)C1CCS(=O)(=O)C1 (stereo not drawn) | -39.3 | –
65 | N#CC(=C=[N-])c1nc2ccccc2nc1-[n+]1ccccc1 | -31.6 | –
66 | Cc1ccc(NC(=O)c2cc3ccccc3oc2=O)cc1S(=O)(=O)N(C)C | -86.8 | –
67 | Cc1nc2cc(C(F)(F)F)ccc2n1C1CCN(Cc2nnnn2Cc2cccs2)CC1 | -47.6 | –
68 | CC1=C/C(=C(/c2cc(C)c(O)c(Br)c2)c2ccccc2S(=O)(=O)O)C=C(Br)C1=O | – | 17.8 µM (active)
